Key:
Assay in all cases: log2 ratio of Biotin-Ahx-Ub-VS probe labelling (fragment/DMSO); higher = less target engagement (more negative = stronger competition), active = hit call of the paper (q ≤ 0.05, log2 ratio ≤ -1)
Settings in all cases: compound concentration: 200 uM; treatment time: 3 h
USP42 = target: T1, USP42 (UniProt Q9H9J4)
T1 sequence (whole entry): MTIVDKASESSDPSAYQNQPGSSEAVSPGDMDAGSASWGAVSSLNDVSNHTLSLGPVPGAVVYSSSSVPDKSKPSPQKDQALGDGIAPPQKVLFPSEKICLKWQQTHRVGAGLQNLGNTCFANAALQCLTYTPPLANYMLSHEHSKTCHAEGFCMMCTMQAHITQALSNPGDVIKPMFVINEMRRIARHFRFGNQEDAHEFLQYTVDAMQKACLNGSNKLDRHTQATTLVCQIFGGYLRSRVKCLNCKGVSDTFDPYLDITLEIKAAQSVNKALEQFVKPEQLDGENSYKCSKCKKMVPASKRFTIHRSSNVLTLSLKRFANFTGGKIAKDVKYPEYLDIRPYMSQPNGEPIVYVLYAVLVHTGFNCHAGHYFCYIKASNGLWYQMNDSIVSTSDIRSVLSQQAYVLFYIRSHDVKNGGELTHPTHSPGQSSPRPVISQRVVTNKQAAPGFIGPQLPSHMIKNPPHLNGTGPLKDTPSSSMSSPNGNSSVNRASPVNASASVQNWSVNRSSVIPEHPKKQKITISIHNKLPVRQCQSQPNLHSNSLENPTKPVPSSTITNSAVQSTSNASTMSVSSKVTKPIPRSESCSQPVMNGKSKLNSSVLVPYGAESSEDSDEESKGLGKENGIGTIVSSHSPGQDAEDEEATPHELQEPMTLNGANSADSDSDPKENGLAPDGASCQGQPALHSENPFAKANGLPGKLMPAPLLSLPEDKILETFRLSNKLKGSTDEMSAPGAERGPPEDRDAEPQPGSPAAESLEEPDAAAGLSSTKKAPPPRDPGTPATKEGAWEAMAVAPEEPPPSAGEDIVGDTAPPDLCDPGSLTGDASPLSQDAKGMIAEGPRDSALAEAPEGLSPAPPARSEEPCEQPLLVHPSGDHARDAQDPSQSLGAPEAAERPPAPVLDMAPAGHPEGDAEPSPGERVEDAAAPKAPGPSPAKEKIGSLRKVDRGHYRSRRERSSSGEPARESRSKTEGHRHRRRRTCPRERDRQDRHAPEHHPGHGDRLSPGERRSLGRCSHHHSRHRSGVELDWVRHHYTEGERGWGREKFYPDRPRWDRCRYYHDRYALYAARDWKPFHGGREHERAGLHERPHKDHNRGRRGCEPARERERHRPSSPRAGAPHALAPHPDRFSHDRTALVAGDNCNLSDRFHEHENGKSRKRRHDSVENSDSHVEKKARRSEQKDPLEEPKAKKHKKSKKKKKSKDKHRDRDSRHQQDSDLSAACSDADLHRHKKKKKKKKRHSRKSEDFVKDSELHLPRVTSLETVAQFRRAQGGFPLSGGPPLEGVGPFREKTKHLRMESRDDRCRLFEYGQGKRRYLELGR
Procedure, shortened: (§1)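 Labelled DUBs were enriched with NeutrAvidin, digested with LysC and trypsin, and run by diaPASEF LC-MS/MS. The labelling used Biotin-Ahx-Ub-VS at 0.5 µM final for 1 h on HEK293T lysate (495 µg per sample) previously treated in triplicate with fragment at 200 µM or vehicle for 3 h. Values are average log2 fragment/vehicle ratios by unpaired t-test on global-median-normalised Spectronaut quantities of proteins with ≥2 unique peptides.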

USP46 = USP46 (UniProt P62068)
USP46, sequence (P62068 whole entry): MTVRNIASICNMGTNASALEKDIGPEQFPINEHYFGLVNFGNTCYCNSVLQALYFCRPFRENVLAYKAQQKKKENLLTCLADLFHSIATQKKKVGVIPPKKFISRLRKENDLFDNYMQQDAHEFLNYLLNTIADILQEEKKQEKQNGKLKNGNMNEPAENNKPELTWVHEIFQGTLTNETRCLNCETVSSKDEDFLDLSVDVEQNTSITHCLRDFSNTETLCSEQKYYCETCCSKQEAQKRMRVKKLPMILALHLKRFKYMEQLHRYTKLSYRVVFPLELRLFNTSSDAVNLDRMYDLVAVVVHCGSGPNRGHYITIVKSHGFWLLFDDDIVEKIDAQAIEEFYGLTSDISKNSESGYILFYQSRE
Procedure, shortened: as §1

USP47 = target: T2, USP47 (UniProt Q96K76)
T2 sequence (whole entry): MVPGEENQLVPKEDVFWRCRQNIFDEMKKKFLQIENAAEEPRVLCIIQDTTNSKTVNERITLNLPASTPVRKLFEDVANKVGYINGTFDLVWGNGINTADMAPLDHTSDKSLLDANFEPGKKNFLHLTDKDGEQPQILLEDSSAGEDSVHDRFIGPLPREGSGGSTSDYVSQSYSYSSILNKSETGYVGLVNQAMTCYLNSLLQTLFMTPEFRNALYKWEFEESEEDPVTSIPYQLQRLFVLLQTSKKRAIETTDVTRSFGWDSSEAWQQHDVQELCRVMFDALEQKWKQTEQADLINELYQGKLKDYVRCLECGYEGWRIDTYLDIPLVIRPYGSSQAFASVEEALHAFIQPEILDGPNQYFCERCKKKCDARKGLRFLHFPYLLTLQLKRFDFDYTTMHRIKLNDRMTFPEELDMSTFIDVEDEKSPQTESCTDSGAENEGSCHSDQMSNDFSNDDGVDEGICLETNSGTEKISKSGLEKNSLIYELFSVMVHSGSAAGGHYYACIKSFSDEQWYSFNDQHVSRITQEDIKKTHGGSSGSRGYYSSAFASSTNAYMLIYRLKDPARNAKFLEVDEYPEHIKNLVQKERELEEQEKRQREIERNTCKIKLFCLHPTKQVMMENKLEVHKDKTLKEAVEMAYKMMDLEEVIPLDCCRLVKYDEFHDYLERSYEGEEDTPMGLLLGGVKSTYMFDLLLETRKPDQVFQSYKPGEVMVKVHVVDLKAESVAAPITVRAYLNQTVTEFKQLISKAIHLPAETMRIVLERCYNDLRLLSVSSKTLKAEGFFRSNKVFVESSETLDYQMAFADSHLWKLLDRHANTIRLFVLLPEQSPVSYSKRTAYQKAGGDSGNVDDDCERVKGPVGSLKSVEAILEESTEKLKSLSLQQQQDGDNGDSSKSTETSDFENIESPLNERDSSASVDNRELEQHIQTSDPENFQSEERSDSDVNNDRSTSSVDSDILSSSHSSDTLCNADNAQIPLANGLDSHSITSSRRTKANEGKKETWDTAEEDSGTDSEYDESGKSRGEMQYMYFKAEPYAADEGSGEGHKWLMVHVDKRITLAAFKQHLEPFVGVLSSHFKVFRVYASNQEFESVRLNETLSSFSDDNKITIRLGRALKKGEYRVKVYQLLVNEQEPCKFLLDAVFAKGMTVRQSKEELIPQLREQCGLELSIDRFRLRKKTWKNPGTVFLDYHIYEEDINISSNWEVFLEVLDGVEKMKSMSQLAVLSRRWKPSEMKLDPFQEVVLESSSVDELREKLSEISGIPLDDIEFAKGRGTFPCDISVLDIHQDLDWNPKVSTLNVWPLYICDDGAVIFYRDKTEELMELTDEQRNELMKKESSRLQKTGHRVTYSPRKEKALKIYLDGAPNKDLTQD
Procedure, shortened: as §1

USP48 = target: T3, USP48 (UniProt Q86UV5)
T3 sequence (whole entry): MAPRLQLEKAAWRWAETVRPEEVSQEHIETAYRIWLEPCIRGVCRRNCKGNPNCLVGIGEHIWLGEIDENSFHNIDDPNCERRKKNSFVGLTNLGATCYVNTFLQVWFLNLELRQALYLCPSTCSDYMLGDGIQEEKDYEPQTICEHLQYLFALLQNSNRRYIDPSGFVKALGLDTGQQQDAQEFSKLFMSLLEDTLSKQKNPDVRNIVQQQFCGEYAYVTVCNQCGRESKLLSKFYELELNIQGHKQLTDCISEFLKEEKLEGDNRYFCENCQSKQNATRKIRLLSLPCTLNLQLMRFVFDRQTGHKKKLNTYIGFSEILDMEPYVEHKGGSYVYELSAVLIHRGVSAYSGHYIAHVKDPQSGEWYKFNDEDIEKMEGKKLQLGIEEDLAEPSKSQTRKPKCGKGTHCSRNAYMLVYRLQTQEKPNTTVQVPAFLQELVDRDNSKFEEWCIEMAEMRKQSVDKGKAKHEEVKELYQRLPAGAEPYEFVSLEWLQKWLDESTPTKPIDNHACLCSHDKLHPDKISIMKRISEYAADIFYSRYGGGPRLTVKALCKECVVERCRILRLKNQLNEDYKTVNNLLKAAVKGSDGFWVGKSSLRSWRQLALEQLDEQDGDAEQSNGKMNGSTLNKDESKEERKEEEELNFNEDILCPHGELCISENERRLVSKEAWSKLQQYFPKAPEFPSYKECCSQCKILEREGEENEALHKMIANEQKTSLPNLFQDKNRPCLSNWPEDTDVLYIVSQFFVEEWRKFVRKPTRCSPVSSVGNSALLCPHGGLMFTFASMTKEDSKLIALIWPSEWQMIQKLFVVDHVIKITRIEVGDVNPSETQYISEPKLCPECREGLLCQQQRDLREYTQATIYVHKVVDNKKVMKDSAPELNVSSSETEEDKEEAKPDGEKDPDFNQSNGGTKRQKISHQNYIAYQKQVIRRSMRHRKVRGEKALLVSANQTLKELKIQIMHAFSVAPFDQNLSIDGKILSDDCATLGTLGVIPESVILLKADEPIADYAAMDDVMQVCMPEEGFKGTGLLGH
Procedure, shortened: as §1

USP5 = target: T4, USP5 (UniProt P45974)
T4 sequence (whole entry): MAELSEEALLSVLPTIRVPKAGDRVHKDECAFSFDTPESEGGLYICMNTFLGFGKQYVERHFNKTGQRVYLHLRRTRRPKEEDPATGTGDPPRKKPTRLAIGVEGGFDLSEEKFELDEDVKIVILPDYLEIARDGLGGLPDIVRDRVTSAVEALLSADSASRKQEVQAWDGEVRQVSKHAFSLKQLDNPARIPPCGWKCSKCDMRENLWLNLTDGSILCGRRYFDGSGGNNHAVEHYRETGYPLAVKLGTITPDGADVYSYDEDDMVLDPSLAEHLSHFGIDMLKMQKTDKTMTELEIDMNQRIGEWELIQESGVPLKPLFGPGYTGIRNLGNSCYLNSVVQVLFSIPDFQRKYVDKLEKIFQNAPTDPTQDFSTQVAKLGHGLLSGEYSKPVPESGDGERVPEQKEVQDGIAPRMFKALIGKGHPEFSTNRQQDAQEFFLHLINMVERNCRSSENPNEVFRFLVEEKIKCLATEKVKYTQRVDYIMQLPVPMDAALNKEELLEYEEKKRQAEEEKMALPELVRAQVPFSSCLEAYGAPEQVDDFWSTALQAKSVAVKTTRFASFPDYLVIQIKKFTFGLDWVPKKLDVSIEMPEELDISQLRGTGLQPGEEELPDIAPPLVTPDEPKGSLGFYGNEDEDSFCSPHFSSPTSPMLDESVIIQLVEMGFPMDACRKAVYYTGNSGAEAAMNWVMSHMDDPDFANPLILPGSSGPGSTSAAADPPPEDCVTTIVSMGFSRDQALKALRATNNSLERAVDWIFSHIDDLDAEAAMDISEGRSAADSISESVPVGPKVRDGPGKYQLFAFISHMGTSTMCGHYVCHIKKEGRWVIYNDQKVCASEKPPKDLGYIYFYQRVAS
Procedure, shortened: as §1

USP54 = USP54 (UniProt Q70EL1)
USP54, sequence (Q70EL1 whole entry): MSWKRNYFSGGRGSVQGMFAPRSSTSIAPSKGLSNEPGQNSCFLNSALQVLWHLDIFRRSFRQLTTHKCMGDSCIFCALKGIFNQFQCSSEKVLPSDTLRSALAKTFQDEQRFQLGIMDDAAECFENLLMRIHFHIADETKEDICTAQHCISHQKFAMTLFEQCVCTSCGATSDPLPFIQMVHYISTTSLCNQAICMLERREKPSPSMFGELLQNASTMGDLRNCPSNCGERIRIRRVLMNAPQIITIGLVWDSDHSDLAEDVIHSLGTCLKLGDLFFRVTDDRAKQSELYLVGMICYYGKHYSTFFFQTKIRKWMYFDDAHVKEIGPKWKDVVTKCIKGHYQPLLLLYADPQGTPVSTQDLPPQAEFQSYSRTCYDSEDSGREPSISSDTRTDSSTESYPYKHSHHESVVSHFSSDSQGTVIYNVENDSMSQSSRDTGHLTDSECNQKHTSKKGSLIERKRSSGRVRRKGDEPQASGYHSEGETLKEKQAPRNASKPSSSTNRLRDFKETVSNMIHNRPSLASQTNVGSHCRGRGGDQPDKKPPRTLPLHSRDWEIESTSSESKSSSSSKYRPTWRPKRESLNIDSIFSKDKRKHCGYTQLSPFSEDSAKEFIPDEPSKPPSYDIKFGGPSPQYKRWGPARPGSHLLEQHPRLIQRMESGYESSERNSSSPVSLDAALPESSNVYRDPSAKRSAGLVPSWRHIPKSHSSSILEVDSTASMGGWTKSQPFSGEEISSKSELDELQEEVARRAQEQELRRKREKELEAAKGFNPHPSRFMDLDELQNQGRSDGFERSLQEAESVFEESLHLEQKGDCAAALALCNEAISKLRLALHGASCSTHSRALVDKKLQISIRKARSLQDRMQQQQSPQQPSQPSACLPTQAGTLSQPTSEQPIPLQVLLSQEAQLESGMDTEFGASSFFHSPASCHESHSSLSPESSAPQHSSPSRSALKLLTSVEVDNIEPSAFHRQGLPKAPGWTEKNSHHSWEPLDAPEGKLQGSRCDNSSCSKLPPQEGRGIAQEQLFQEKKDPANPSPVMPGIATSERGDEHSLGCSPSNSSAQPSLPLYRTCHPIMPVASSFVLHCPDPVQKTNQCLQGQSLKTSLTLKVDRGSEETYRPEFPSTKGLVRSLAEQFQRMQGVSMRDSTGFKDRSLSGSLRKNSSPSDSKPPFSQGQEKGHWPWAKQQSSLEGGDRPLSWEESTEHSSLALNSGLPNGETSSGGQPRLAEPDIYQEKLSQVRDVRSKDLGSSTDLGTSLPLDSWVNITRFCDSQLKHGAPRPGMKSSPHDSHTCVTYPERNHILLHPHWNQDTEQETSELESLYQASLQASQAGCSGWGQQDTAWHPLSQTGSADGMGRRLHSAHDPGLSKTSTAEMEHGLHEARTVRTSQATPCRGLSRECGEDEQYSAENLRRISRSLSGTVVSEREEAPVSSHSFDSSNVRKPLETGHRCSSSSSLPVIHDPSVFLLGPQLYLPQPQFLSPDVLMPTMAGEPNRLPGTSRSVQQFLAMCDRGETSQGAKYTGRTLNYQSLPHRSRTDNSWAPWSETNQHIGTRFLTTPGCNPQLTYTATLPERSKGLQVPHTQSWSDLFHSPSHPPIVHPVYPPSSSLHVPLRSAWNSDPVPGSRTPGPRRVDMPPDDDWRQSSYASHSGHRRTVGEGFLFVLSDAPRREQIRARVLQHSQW
Procedure, shortened: as §1

USP7 = USP7 (UniProt Q93009)
Procedure, shortened: as §1

USP8 = target: T5, USP8 (UniProt P40818)
T5 sequence (whole entry): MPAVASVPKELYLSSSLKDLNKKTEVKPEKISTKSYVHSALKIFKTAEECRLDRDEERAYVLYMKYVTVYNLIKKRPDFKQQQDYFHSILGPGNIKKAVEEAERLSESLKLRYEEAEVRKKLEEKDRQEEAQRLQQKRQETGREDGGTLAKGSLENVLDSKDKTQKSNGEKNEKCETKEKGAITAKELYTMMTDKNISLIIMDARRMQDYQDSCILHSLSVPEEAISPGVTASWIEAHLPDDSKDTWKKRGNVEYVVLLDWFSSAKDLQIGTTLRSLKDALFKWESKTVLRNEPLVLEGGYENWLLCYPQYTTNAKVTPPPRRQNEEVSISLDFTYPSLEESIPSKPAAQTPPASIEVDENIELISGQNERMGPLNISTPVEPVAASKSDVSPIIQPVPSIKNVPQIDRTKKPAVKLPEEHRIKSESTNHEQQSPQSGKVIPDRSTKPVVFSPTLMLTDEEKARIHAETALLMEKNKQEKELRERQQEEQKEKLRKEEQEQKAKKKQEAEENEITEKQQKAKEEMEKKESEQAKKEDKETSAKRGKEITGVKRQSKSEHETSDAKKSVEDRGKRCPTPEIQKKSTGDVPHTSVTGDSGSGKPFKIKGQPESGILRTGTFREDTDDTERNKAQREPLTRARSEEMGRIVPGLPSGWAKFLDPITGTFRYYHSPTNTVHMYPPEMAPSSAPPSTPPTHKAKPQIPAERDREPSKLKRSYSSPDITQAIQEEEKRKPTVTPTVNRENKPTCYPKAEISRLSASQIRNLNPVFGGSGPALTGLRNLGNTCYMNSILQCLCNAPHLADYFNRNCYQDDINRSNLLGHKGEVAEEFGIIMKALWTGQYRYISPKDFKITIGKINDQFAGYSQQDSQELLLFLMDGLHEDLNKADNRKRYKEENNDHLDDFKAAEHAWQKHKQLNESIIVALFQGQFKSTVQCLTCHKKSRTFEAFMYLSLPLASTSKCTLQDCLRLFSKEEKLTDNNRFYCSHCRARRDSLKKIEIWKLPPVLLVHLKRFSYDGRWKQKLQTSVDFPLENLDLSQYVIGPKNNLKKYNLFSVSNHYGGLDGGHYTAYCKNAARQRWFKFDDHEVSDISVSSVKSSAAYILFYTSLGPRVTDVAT
Procedure, shortened: as §1

USP9X = USP9X (UniProt Q93008)
USP9X, sequence (Q93008 whole entry): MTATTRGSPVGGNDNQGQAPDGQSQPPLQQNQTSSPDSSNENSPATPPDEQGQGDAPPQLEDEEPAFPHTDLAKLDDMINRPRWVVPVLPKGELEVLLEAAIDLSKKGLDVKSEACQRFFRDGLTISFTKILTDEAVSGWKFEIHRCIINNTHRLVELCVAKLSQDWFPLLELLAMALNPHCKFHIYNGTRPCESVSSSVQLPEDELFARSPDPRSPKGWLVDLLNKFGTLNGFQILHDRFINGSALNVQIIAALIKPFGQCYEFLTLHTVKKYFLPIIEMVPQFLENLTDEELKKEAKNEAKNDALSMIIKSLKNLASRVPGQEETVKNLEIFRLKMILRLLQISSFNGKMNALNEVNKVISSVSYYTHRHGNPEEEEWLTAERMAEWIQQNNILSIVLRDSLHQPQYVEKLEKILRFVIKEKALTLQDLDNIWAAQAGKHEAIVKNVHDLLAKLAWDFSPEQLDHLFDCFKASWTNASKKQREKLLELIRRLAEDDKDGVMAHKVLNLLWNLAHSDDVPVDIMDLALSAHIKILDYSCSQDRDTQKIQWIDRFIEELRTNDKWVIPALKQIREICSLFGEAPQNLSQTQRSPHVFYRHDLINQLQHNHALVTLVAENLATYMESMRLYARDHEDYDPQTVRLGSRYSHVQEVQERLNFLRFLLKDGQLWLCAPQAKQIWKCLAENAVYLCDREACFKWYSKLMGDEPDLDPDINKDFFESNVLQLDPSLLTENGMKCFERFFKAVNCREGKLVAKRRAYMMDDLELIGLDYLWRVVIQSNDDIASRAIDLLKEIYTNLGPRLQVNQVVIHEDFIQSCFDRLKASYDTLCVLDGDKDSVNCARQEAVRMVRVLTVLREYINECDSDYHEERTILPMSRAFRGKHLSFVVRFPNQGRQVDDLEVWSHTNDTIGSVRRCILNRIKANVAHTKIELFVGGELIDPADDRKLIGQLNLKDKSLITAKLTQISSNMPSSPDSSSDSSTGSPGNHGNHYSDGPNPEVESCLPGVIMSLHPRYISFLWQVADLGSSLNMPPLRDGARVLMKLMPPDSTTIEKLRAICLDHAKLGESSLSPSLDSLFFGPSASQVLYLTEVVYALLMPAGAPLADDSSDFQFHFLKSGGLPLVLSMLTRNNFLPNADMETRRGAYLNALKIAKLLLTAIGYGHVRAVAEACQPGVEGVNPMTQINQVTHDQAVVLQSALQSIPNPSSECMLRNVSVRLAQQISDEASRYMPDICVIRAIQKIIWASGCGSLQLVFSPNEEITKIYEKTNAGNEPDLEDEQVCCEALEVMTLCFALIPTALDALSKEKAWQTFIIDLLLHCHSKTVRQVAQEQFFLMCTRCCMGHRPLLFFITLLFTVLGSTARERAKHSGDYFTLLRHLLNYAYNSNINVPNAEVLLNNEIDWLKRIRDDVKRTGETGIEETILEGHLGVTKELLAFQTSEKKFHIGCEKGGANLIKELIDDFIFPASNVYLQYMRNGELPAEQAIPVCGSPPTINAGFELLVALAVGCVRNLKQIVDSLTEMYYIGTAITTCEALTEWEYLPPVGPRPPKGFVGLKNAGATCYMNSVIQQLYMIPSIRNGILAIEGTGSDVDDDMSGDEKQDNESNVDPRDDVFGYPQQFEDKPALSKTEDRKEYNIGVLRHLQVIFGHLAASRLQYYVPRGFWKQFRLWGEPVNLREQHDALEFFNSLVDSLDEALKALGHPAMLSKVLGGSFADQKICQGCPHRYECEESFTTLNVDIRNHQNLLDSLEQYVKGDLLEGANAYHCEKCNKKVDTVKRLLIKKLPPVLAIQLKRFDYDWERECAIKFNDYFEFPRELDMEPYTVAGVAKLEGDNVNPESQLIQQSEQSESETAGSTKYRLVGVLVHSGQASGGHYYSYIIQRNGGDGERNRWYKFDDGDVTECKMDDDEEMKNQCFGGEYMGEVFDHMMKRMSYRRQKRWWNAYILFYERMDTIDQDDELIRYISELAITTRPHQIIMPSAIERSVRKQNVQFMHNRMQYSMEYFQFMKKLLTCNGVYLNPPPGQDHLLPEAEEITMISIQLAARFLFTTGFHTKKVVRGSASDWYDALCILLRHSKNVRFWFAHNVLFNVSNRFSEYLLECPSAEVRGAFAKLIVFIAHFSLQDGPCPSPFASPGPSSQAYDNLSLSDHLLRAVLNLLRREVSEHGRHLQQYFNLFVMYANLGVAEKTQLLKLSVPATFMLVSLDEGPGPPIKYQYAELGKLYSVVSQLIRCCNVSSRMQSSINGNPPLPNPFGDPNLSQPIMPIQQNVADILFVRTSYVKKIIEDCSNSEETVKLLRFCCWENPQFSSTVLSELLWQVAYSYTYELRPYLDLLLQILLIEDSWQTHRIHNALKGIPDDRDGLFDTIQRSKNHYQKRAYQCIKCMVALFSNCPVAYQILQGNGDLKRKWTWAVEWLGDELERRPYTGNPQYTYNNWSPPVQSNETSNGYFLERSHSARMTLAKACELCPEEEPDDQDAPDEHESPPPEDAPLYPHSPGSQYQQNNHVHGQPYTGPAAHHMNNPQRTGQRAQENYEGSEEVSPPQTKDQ
Procedure, shortened: as §1

UniProt O00487 = target: UniProt O00487
UniProt O00487, sequence (O00487 whole entry): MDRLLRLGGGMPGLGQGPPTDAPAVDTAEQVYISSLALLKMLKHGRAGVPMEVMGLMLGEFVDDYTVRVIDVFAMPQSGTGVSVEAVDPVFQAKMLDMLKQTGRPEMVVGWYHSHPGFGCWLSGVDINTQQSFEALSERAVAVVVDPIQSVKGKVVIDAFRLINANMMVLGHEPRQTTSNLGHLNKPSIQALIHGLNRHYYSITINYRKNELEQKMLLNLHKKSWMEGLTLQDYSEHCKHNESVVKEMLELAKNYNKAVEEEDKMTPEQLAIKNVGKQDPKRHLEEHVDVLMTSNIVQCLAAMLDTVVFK
Procedure, shortened: as §1

Measured: log2 ratio of Biotin-Ahx-Ub-VS probe labelling

CS(=O)(=O)c1ccc(CNC(=O)CCl)cc1
inactive: USP42 0.283 | USP46 -0.122 | USP47 -0.0551 | USP48 -0.0444 | USP5 -0.111 | USP54 0.392 | USP7 -0.145 | USP8 -0.0148 | USP9X -0.103 | UniProt O00487 -0.101

COc1cccc(CN(C)C(=O)CCl)c1
active: USP7 -1.43
inactive: USP42 -0.309 | USP46 -0.0667 | USP47 -0.35 | USP48 -0.935 | USP5 0.462 | USP54 0.00406 | USP8 0.148 | USP9X 0.0455 | UniProt O00487 0.0127

CNC(=O)Cn1cc(NC(=O)CCl)cn1
inactive: USP42 -0.595 | USP46 0.000623 | USP47 0.0561 | USP48 0.0267 | USP5 -0.241 | USP54 0.48 | USP7 -0.438 | USP8 -0.282 | USP9X -0.287 | UniProt O00487 -0.0928

O=C(CCl)N1CCC(S(=O)(=O)c2ccc(F)cc2)CC1
inactive: USP42 -0.133 | USP46 -0.0321 | USP47 -0.145 | USP48 -0.355 | USP5 0.248 | USP54 0.501 | USP7 -0.535 | USP8 -0.0595 | USP9X -0.118 | UniProt O00487 0.043
